Measured values as given in the supplement of paper PMC6555819.

Assays:
Test in all cases: PBM binding z-score (relative to random genomic background probes); higher = stronger binding; sequences stand for … in GC…GCGATTGACAGCGTAGAATGAAGG
[1] = test system: FXR:RXRa (NR concentration 270 nM, RXRa partner concentration 90 nM)
How it was run: (§1)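 Binding z-scores take random background probes as their reference. They come from custom Agilent 4×180K protein-binding microarrays incubated 1 h with ligand-free nuclear receptor dimers, with antibodies against each partner (one per run) detecting binding. Scanned fluorescence was regression-normalized.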

[2] = test system: LXRa:RXRa (NR concentration 270 nM, RXRa partner concentration 90 nM)
How it was run: as §1

[3] = test system: LXRa homodimer (NR concentration 270 nM)
How it was run: as §1

[4] = test system: LXRb:RXRa (NR concentration 270 nM, RXRa partner concentration 90 nM)
How it was run: as §1

[5] = test system: LXRb homodimer (NR concentration 270 nM)
How it was run: as §1

[6] = test system: PPARa:RXRa (NR concentration 270 nM, RXRa partner concentration 90 nM)
How it was run: as §1

[7] = test system: PPARg:RXRa (NR concentration 180 nM, RXRa partner concentration 90 nM)
How it was run: as §1

[8] = test system: PPARg:RXRa 270nM:90nM, anti-RXR (NR concentration 270 nM, RXRa partner concentration 90 nM)
How it was run: as §1

[9] = test system: PPARg:RXRa 30nM:10nM, anti-RXR (NR concentration 30 nM, RXRa partner concentration 10 nM)
How it was run: as §1

[10] = test system: PPARg:RXRa 90nM:30nM, anti-RXR (NR concentration 90 nM, RXRa partner concentration 30 nM)
How it was run: as §1

| Sequence | PBM binding z-score [1] | PBM binding z-score [2] | PBM binding z-score [3] | PBM binding z-score [4] | PBM binding z-score [5] | PBM binding z-score [6] | PBM binding z-score [7] | PBM binding z-score [8] | PBM binding z-score [9] | PBM binding z-score [10] |
| --- | --- | --- | --- | --- | --- | --- | --- | --- | --- | --- |
| CCTACTGGGCCATTCACAGGTCATTGATCATATG | 0.864 | 2.27 | 4.05 | 2.21 | -0.0927 | 2.62 | 1.27 | 2.04 | 0.468 | 1.3 |
| CCTACTGCGCCATTCAGAGGTCATTGATCATATG | 3.32 | 4.74 | 7.35 | 4.35 | 1.54 | 3.8 | 0.615 | 1.89 | 0.275 | 0.91 |
| ATCTCTAGGTAACAACTTCAGTGAAAGAGAGGAC | 0.55 | 0.485 | 0.102 | 0.396 | 0.978 | 0.493 | 0.782 | 0.618 | 0.652 | 0.573 |
| GTACCAAGGTGAATAGGTCGTTTATGAGTAGGCG | 0.975 | 1.13 | 0.161 | 0.811 | -0.198 | 2.44 | 1.62 | 1.79 | 0.597 | 1.5 |
| CCTAGTTGGTCAGGAGGTCACCCACCGGATATGA | 3.56 | 3.31 | 1.59 | 3.13 | 0.503 | 4.04 | 2.76 | 3.87 | 1.01 | 2.98 |
| TTACCAAGGTGAAGCTCGTTGATCCCTCTGTAGA | 0.0851 | -0.0821 | -1.1 | -0.274 | -1.24 | 1.09 | -0.0345 | 0.378 | 0.125 | 0.429 |
| AGTCAAAGTTCAGGAAGAGGTAACGTAAAGCACG | 3.92 | 3.76 | 0.911 | 2.07 | 0.602 | 3.54 | 4.98 | 4.92 | 1.98 | 3.88 |
| GCAAACAGGTGAAACGCAGGTAACTCAGGGTGGC | -0.182 | -0.0525 | -0.463 | -0.425 | -0.88 | 0.919 | 0.672 | 0.158 | -0.786 | -0.33 |
| GCTCGGAGGACAAGATCAGAGCTTTGTCCGTAGA | -0.699 | -0.742 | -0.685 | -0.96 | -0.96 | -0.552 | -0.773 | -0.906 | -1.18 | -1.04 |
| TCTTGTAGATCAAGCAGGGTAAGAAAGCCTGAGT | 0.561 | -0.0537 | -0.634 | 0.0919 | -0.511 | 0.15 | -0.37 | 1.08 | 2.34 | 1.6 |
| AGAATGAGGTTATACGTAGAGCAGGGAAGAAAGT | 2.07 | 1.8 | -0.116 | 1.59 | 0.336 | 2.98 | 1.76 | 2.08 | 0.738 | 1.52 |
| TCTATTAGTTGATTAGGGCGACCGAAACAGCGGA | 0.395 | 0.617 | 0.293 | 0.356 | 0.556 | 0.801 | -0.0653 | 1.73 | 3.64 | 2.8 |
| CAAACTAGGTAAAGGTCAAAGTCGGTTTGTGCCA | 6.46 | 6.21 | 5.75 | 5.55 | 2.15 | 6.23 | 7.83 | 7.43 | 6.03 | 7.54 |
| CGAACTAGGTCATTGACAGCACAGTGAATAGTAA | 4.2 | 2.64 | 0.265 | 2.07 | 0.329 | 4.78 | 7.32 | 6.23 | 3.86 | 5.6 |
| AGAACGAGGGTACGCTGAGTTGATAGCAGAGTAG | -0.315 | -0.553 | -0.621 | -0.739 | -0.968 | -0.00229 | 0.661 | -0.197 | -0.127 | -0.289 |
| GCCGCTAGGTCAACTGATGGTCAGCTAAAGCTCG | 3.97 | 3.16 | 0.212 | 1.89 | -0.472 | 3.71 | 2.44 | 3.07 | 0.658 | 1.82 |
| TCTTGTAGATCAGCAGGTTAACAAAGCTGGCCAA | 0.321 | 0.368 | -0.313 | 0.507 | -0.6 | 1.21 | 0.102 | 1.77 | 2.61 | 2.21 |
| TCTAGTTGGTCAAAGGTCACAAACTCGAAATGCG | 4.94 | 5.27 | 3.15 | 5.16 | 1.49 | 6.4 | 10.9 | 9.72 | 9.69 | 10.3 |
| CTACAAAGGTGAACAAGGTCGTTGATTACTATTC | 2.91 | 2.94 | 0.453 | 3.1 | -0.0435 | 4.39 | 3.3 | 3.46 | 0.912 | 2.84 |
| CAGACTGGGGCAAAGGTTACCATACTCAGTACGA | 2.11 | 2.13 | 0.0267 | 2.49 | -0.226 | 5.94 | 10.9 | 8.6 | 9.03 | 10.1 |
| CACACTAGGTCACCGGAAGGTCAAAGTCCGCATG | 6.4 | 6.18 | 6.43 | 5.72 | 2.16 | 6.24 | 8.71 | 7.07 | 4.59 | 6.32 |
| GCGACTGGGGCAAAGAAGGTTACCATAAGGTTGG | 1.24 | 0.788 | -0.0747 | 1.06 | -0.824 | 1.72 | 1.56 | 2.22 | 0.513 | 1.66 |
| GCTGCTAGGTCAACTGATGGTAAGCTAAAGCTCG | 3.67 | 2.53 | -0.233 | 1.66 | -0.0534 | 3.56 | 2.6 | 2.85 | 0.773 | 2.04 |
| AGTCAAAGTTCACCTAGGTAACGTAAGATATGCT | 6.25 | 5.63 | 3.58 | 3.92 | 1.2 | 4.94 | 7.15 | 6.41 | 3.81 | 5.63 |
